Source: PubChem BioAssay (EPA / NIEHS)
Values joined by “and” are separate entries in the source; they are usually repeats but may differ in a detail not shown here. Identical values can stand only once. A structure can be active in one record and inactive in another. Active and inactive are the calls of the source. The calls were made as follows: active = hit-call score of the fitted dose curve at least 0.9, where 1 is the maximum; inactive = score below 0.9.

Assay: CCTE_Shafer_MEA_acute_burst_percentage_mean: CCTE's Neural Acute Assay for Percentage of Spikes in a Burst, Shafer Lab (AID 2284017);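 as to AC50: curve fitted for loss of signal so potency reflects decreased burst percentage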
Outline: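 Primary rat cortical neurons on 48-well MEA plates, treated on DIV 13 or 15 at 0.03-40 uM. Spikes detected at 8x rms noise at 37C; percent change from 40-min baseline to 40-min post-dose recording, fitted versus DMSO.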

Row | Compound | AC50 | outcome
1 | N#CSCSC#N | 27 µM (active) | –
2 | CCOP(=S)(OCC)SCCSCC | – | inactive
3 | COP(=O)(NC(C)=O)SC (stereo not drawn) | 0.792 µM (active) | inactive
4 | CCOP(=S)(OCC)Oc1ccc2c(C)c(Cl)c(=O)oc2c1 | 3.9 µM (active) | –
5 | O=[N+]([O-])c1cc(C(F)(F)F)c(Cl)c([N+](=O)[O-])c1Nc1ncc(C(F)(F)F)cc1Cl | 0.678 µM (active) | –
6 | CNC(=O)ON=C(SC)C(=O)N(C)C | – | inactive
7 | CN(C)[C@@H]1C(=O)C(C(N)=O)=C(O)[C@@]2(O)C(=O)C3=C(O)c4c(O)cccc4[C@@](C)(O)[C@H]3[C@H](O)[C@@H]12 | – | inactive
8 | CC(C)=CC1C(C(=O)OCN2C(=O)C3=C(CCCC3)C2=O)C1(C)C (stereo not drawn) | 20 µM (active) | –
9 | CC(COc1ccc(Oc2ccccc2)cc1)Oc1ccccn1 (stereo not drawn) | 10.3 µM (active) | –
10 | CON=C(C(=O)OC)c1ccccc1CON=C(C)c1cccc(C(F)(F)F)c1 | 1.12 µM (active) | –
11 | CCc1cnc(C2=NC(C)(C(C)C)C(=O)N2)c(C(=O)O)c1 (stereo not drawn) | – | inactive
12 | CC(C)N(C(=O)SCC(Cl)=C(Cl)Cl)C(C)C | 20 µM (active) and 15 µM (active) | –
13 | COP(=O)(OC)C(O)C(Cl)(Cl)Cl (stereo not drawn) | – | inactive
14 | Cc1ccn2nc(S(=O)(=O)Nc3c(F)cccc3F)nc2n1 | – | inactive
15 | CC1=NNC(=O)N(/N=C/c2cccnc2)C1 | – | inactive
16 | C[Si](Cn1cncn1)(c1ccc(F)cc1)c1ccc(F)cc1 | 15.4 µM (active) | –

Assay: CCTE_Shafer_MEA_acute_burst_percentage_std: CCTE's Neural Acute Assay for Standard Deviation of Burst Percentage, Shafer Lab (AID 2284018);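 also: fitted in the negative direction so actives lower burst percentage SD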
Outline: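 Value is percent change from baseline in the across-electrode SD of spikes-in-bursts percentage, wells with >/= 10 active electrodes. Acute 40-min exposure to 0.03-40 uM on DIV 13 or 15 rat cortical cultures, recorded at 37 C after 40-min baseline.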

Row | Compound | outcome | AC50
17 | FC(F)C(F)(F)OCC(Cn1cncn1)c1ccc(Cl)cc1Cl (stereo not drawn) | inactive | –
18 | C=C(C)[C@H]1Cc2c(ccc3c2O[C@@H]2COc4cc(OC)c(OC)cc4[C@@H]2C3=O)O1 | – | 30.3 µM (active)
19 | CC(=NC#N)N(C)Cc1ccc(Cl)nc1 | inactive | –
20 | COc1cc(OC)nc(Sc2cccc(Cl)c2C(=O)O)n1 | inactive | –
21 | CCCOCC(=Nc1ccc(Cl)cc1C(F)(F)F)n1ccnc1 | inactive | –
22 | CCc1cccc(C)c1N(C(=O)CCl)C(C)COC (stereo not drawn) | inactive | –
23 | CC(C)[C@H](C(=O)O[C@H](C#N)c1cccc(Oc2ccccc2)c1)c1ccc(Cl)cc1 | inactive | –
24 | CCOP(=S)(Oc1cnc(C(C)(C)C)nc1)OC(C)C (stereo not drawn) | inactive | –
25 | CN1COCN(Cc2cnc(Cl)s2)C1=N[N+](=O)[O-] | inactive | –
26 | CCOC(=O)CC(SP(=O)(OC)OC)C(=O)OCC (stereo not drawn) | inactive | –
27 | Nc1c(Cl)cc([N+](=O)[O-])cc1Cl | – | 26.9 µM (active)
28 | CSC1=N[C@@](C)(c2ccccc2)C(=O)N1Nc1ccccc1 | – | 37.7 µM (active) and 26.1 µM (active)
29 | C#CCC1=C(C)C(OC(=O)C2C(C=C(C)C)C2(C)C)CC1=O (stereo not drawn) | – | 19.9 µM (active)
30 | O=C(O)c1cc(Oc2ccc(C(F)(F)F)cc2Cl)ccc1[N+](=O)[O-] | inactive | –
31 | C[N+]1(C)CCCCC1 | inactive | –
32 | CN(C)NC(=O)CCC(=O)O | inactive | –
33 | CCOP(=O)(NC(C)C)Oc1ccc(SC)c(C)c1 (stereo not drawn) | inactive | –
34 | CC[C@H](C)[C@H]1O[C@]2(C=C[C@@H]1C)C[C@@H]1C[C@@H](C/C=C(\C)[C@@H](O[C@H]3C[C@H](OC)[C@@H](O[C@H]4C[C@H](OC)[C@@H](NC)[C@H](C)O4)[C@H](C)O3)[C@@H](C)/C=C/C=C3\CO[C@@H]4[C@H](O)C(C)=C[C@@H](C(=O)O1)[C@]34O)O2 | – | 48.5 nM (active) and 2.98 µM (active)
35 | N#CSCSC#N | inactive | –
36 | CCOP(=S)(OCC)SCCSCC | inactive | –
37 | COP(=O)(NC(C)=O)SC (stereo not drawn) | inactive | 4.26 µM (active)
38 | CCOP(=S)(OCC)Oc1ccc2c(C)c(Cl)c(=O)oc2c1 | inactive | –
39 | O=[N+]([O-])c1cc(C(F)(F)F)c(Cl)c([N+](=O)[O-])c1Nc1ncc(C(F)(F)F)cc1Cl | inactive | –
40 | CNC(=O)ON=C(SC)C(=O)N(C)C | inactive | –
41 | CN(C)[C@@H]1C(=O)C(C(N)=O)=C(O)[C@@]2(O)C(=O)C3=C(O)c4c(O)cccc4[C@@](C)(O)[C@H]3[C@H](O)[C@@H]12 | inactive | –
42 | CC(C)=CC1C(C(=O)OCN2C(=O)C3=C(CCCC3)C2=O)C1(C)C (stereo not drawn) | – | 26.1 µM (active)
43 | CC(COc1ccc(Oc2ccccc2)cc1)Oc1ccccn1 (stereo not drawn) | – | 20 µM (active)
44 | CON=C(C(=O)OC)c1ccccc1CON=C(C)c1cccc(C(F)(F)F)c1 | inactive | –
45 | CCc1cnc(C2=NC(C)(C(C)C)C(=O)N2)c(C(=O)O)c1 (stereo not drawn) | inactive | –
46 | CC(C)N(C(=O)SCC(Cl)=C(Cl)Cl)C(C)C | – | 20 µM (active) and 7.81 µM (active)
